Experimental data taken from PubChem BioAssay AID2061304 (National Center for Advancing Translational Sciences (NCATS), 2025).
Results filed as inconclusive are left out. Calls of active or inactive are those of the source. Calls come from the whole dose curve; as a rule, active = well fitted inhibition curve with a large enough effect; inconclusive = small, poorly fitted or top-dose-only effect; inactive = flat fitted curve, though single readings scatter. Square brackets hold non-standard residues; d marks the D form. Peptide text beside a SMILES is read from it. Dolaproine = CO[C@@H]([C@@H]1CCCN1)[C@@H](C)C(=O)O; Dil = CC[C@H](C)[C@H](NC)[C@@H](CC(=O)O)OC; NMeV = CN[C@H](C(=O)O)C(C)C

test: Identification of antibody-drug conjugate (ADC) payloads which are substrates of ATP-binding cassette drug efflux transporters: ABCB1-HeLa-KB-8-5-11 cell line; details: KB-8-5-11 (P-gp overexpressing HeLa) viability, CellTiter-Glo, 48 h; series mostly up to 31.4 µM; activity change, negative = less viable: at the top concentration
From the text: Antibody-drug conjugates (ADCs) feature an antibody recognizing a specific protein joined to a potent toxic payload. Numerous antibody-drug conjugates have received FDA approval; however, clinical resistance arises. Resistance mechanisms include decreased expression or mutation of the antibody target, impaired payload release, or increased expression of ATP-binding cassette (ABC) efflux transporters associated with multidrug resistance. We therefore sought to characterize the interaction of ABC multidrug transporters with ADC payloads. We performed a high-throughput screen with 27 common ADC payloads using cells lines expressing ABC transporters P-glycoprotein (P-gp, encoded by ABCB1) or ABCG2 (encoded by ABCG2). Confirmatory assays were also performed using cells transfected to express P-gp, ABCG2, or MRP1 (encoded by ABCC1). Several commonly used ADC payloads were substrates of P-gp, including calicheamicin gamma1, monomethyl auristatin E, DM1, and DM4. All the pyrrolobenzodiazepines tested - SJG136, SGD-1882, SG2057, and SG3199 - were substrates of P-gp, ABCG2, and MRP1. […] These findings highlight the risk of transporter-mediated resistance with certain ADC payloads and underscore the importance of selecting payloads that evade ABC transporter recognition in future ADC development.
HEK-293 cells were transfected with empty vector (pcDNA) or vector containing the human ABCB1 (MDR-19), ABCG2 (R-5), or ABCC1 gene (MRP1) and were maintained in EMEM with 2 mg/mL G418 added to maintain transporter expression. The HeLa derivative KB-3-1 and the P-gp overexpressing KB-8-5-11 subline were maintained in DMEM; KB-8-5-11 additionally received 100 ng/mL colchicine. H460 parental cells were obtained from the Division of Cancer Treatment and Diagnosis Tumor Repository, National Cancer Institute at Frederick, MD and were cultured in RPMI. The ABCG2 expressing subline H460 MX20 was generated by selecting H460 cells in 20 nM mitoxantrone. Media in all cases was supplemented with 10% FBS and 1% penicillin-streptomycin. We explored 27 common ADC payloads, in two orthogonal, paired cell line sets-a drug selected and transfected set for each transporter--to identify substrates of the ABC transporters P-gp and ABCG2. Compounds were sourced from Levena Biopharma (San Diego, CA), Selleck Chem (Houston, TX), ChemieTek (Indianapolis, IN), or Microsource Discovery Systems (Gaylordsville, CT). Screening was performed as previously described. Briefly, cells were plated at a density of 500 cells/well in 1536 well plates with compounds added using a 1536-head pin tool (Kalypsys, San Diego CA). Cells were incubated with cytotoxic drugs and processed with CellTiter Glo reagent (Promega, Madison, WI) to determine viability after 48 hours. P-gp substrates were identified by comparing compound activity between paired sets of low-expressing (sensitive) and over-expressing (resistant) cell lines.

| Structure (SMILES) | Potency | activity change, negative = less viable |
| --- | --- | --- |
| CC[C@]1(O)CC2CN(CCc3c([nH]c4ccccc34)[C@@](C(=O)OC)(c3cc4c(cc3OC)N(C)[C@H]3[C@@](O)(C(=O)OC)[C@H](OC(C)=O)[C@]5(CC)C=CCN6CC[C@]43[C@@H]65)C2)C1 (stereo partly drawn) | 298 nM (active) |  |
| COc1cccc2c1C(=O)c1c(O)c3c(c(O)c1C2=O)C[C@@](O)(C(=O)CO)C[C@@H]3O[C@H]1C[C@H](N)[C@H](O)[C@H](C)O1 | 16700 nM (active) |  |
| CC[C@H](C)[C@@H]([C@H](N)CC(=O)N1CCC[C@H]1[C@H](OC)[C@@H](C)C(=O)N[C@@H](Cc1ccccc1)c1nccs1)N(C)C(=O)[C@@H](NC(=O)[C@@H](NC)C(C)C)C(C)C | 1.9 nM (active) |  |
| CC(C)(C)OC(=O)Nc1ccc2[nH]c(C(=O)N3C[C@@H](CCl)c4c3cc(O)c3ccccc43)cc2c1 | 9.4 nM (active) |  |
| COC(=O)c1cc2c3c(cc(O)c2[nH]1)N(C(=O)c1cc2cc(OC)c(OC)c(OC)c2[nH]1)CC3CCl (stereo not drawn) | 0.6 nM (active) |  |
| CN(C)CCOc1ccc2[nH]c(C(=O)N3C[C@@H](CCl)c4c3cc(O)c3ccccc43)cc2c1 | 0.7 nM (active) |  |
| CC[C@H](C)[C@@H]([C@H](N)CC(=O)N1CCC[C@H]1[C@H](OC)[C@@H](C)C(=O)N[C@@H](Cc1ccccc1)c1nccs1)N(C)C(=O)[C@@H](NC(=O)[C@H](C(C)C)N(C)C)C(C)C | 6.7 nM (active) |  |
| COc1cc2cc(c1Cl)N(C)C(=O)C[C@H](O)[C@]1(C)O[C@H]1[C@H](C)C1C[C@@](O)(NC(=O)O1)[C@H](OC)/C=C/C=C(\C)C2 | 13300 nM (active) |  |
| CC[C@H](C)[C@@H]([C@@H](CC(=O)N1CCC[C@H]1[C@H](OC)[C@@H](C)C(=O)N[C@@H](Cc1ccccc1)C(=O)O)OC)N(C)C(=O)[C@@H](NC(=O)[C@@H](NC)C(C)C)C(C)C (H-[NMeV]V[Dil][Dolaproine]F-OH) | 265 nM (active) |  |
| CCc1c2c(nc3ccc(O)cc13)-c1cc3c(c(=O)n1C2)COC(=O)[C@]3(O)CC | 1330 nM (active) |  |
| CCN[C@H]1CO[C@@H](O[C@H]2[C@H](O[C@H]3C#C/C=C\C#C[C@]4(O)CC(=O)C(NC(=O)OC)=C3/C4=C\CSSSC)O[C@H](C)[C@@H](NO[C@H]3C[C@H](O)[C@H](SC(=O)c4c(C)c(I)c(O[C@@H]5O[C@@H](C)[C@H](O)[C@@H](OC)[C@H]5O)c(OC)c4OC)[C@@H](C)O3)[C@@H]2O)C[C@@H]1OC | 420 nM (active) |  |
| COc1ccc(C2=CN3C(=O)c4cc(OC)c(OCCCOc5cc6c(cc5OC)C(=O)N5C=C(c7ccc(N)cc7)C[C@@H]5C=N6)cc4N=C[C@H]3C2)cc1 |  | 0.446% (inactive) |
| COc1cccc2c1C(=O)c1c(O)c3c(c(O)c1C2=O)C[C@@](O)(C(=O)CO)C[C@@H]3O[C@H]1C[C@H]2[C@H](O[C@@H]3[C@@H](OC)OCCN32)[C@H](C)O1 | 0.2 nM (active) |  |
